This passage reports Potency and outcome results from PubChem BioAssay (Tox21).

Several values for one entry are separate records, joined by “and”; a condition that tells them apart may be missing. Equal entries are not always repeated. Inconclusive results are not listed. Some structures have more than one record in an assay (separate samples or runs), and their calls can disagree. Activity calls are given as the source filed them. Unless noted, the call rests on the fitted dose curve; in most records, active means well fitted curve in the direction sought with a large enough effect in the repeat runs; inconclusive means weak or mixed curves; inactive means no such curve, though single readings can be large; an effect the other way counts as inactive or inconclusive.

The nature of test [1]: qHTS assay to identify small molecule agonists of the vitamin D receptor (VDR) signaling pathway - cell viability counter screen (AID 743224). Further: series mostly up to about 63 µM; nearly all actives have a fitted effect of over 50% in size. The gist of the method:
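VDR-bla cells were preincubated 4 h at 37C/5% CO2, then exposed to compounds for 16 h. After the 2 h room-temperature bla FRET read, CellTiter-Glo was added to the same wells and luminescence read after 30 min.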

A short description of test [2]: qHTS assay to identify small molecule antagonists of the vitamin D receptor (VDR) signaling pathway - cell viability counter screen (AID 743225). Further: nearly all actives have a fitted effect of over 50% in size. The gist of the method: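 Compounds were pinned onto VDR-bla HEK 293T cells together with 1-alpha,25-dihydroxyvitamin D3 at 3 nM final. After 16 h at 37C and 5% CO2 plus the reporter readout, cell viability was measured by CellTiter-Glo luminescence (30 min, room temperature).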

The nature of test [3]: qHTS assay to identify small molecule agonists of the NFkB signaling pathway (AID 1159509; active means well fitted curve in the direction sought with a large enough effect in the signal ratio in the repeat runs, not every such curve was filed as active; the % refers to the signal ratio; further: series mostly up to about 61 µM). The gist of the method: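 NFkB-bla ME-180 cells with a beta-lactamase reporter under an NF-kB response element were plated overnight, treated with compounds in DMSO for 5 hr at 37 C, then loaded with FRET substrate for 1.5 hr at room temperature.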
Test [4] in a line: qHTS assay to identify small molecule agonists of the NFkB signaling pathway - cell viability counter screen (AID 1159515; calls by dose curve; further: series mostly up to about 61 µM; nearly all actives have a fitted effect of over 55% in size). The gist of the method: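 NFkB-bla ME-180 cells, 2,000/well, were plated overnight at 37 C, 5% CO2, then exposed to compounds in DMSO for 5 hr. After the bla FRET read, CellTiter-Glo was added to the same wells; luminescence was read after 30 min at room temperature.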

Test [5] is described as follows: qHTS assay to identify small molecule agonists of the endoplasmic reticulum stress response signaling pathway (AID 1159516; active means well fitted activation curve with a large enough effect in the signal ratio in the repeat runs, not every such curve was filed as active; the % refers to the signal ratio). The gist of the method: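 CellSensor ESRE-bla HeLa cells, carrying a beta-lactamase reporter driven by the ER stress response element, were plated overnight and exposed to compounds for 5 hr at 37 C. Reporter activity was read as FRET substrate fluorescence after 2 hr at room temperature.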
For orientation: Quantitative high-throughput screening tests each substance at several concentrations.

Test [6] can be described thus: qHTS assay to identify small molecule agonists of the endoplasmic reticulum stress response signaling pathway - cell viability counter screen (AID 1159517; calls by dose curve; further: series mostly up to about 61 µM; nearly all actives have a fitted effect of over 50% in size). The gist of the method:
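Luminescence readout: CellTiter-Glo, 30 min RT, same wells as the ESRE-bla reporter read. HeLa ESRE-bla, 1,500 cells/well, o/n 37 C; cpd 5 hr 37 C/5% CO2.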

Test [7] is described as follows: qHTS assay to identify small molecule antagonists of the retinoid-related orphan receptor gamma (ROR-gamma) signaling pathway - cell viability counter screen (AID 1159520). Further: nearly all actives have a fitted effect of over 50% in size. A digest of the protocol: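 Tet-on ROR gamma CHO cells (1,000/well) were plated 4 hr, given compounds in DMSO for 2 hr at 37 C, then induced with 1 uM final doxycycline for 16 hr. Viability was read as ATP by CellTiter-Glo luminescence after 30 min.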

In test [8] the target is Nuclear receptor ROR-gamma (Homo sapiens) (UniProt P51449). The experiment in a line: qHTS assay to identify small molecule antagonists of the retinoid-related orphan receptor gamma (ROR-gamma) signaling pathway (AID 1159521; further: nearly all actives have a fitted effect of over 50% in size; further: potency means the concentration at half of the fitted maximal effect). The gist of the method:
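Test compounds were applied to Tet-on RORγ CHO cells 2 h ahead of doxycycline hyclate (1 uM final). Luciferase reporter activity was quantified by luminescence after 16 h at 37 C and 5% CO2.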

The nature of test [9]: qHTS assay to identify small molecule agonists of the AP-1 signaling pathway - cell viability counter screen (AID 1159525; calls by dose curve; further: nearly all actives have a fitted effect of over 55% in size). The gist of the method:
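ME-180 AP-1-bla, 2500 cells/well, Opti-MEM + 0.5% dialyzed FBS; overnight 37 °C; cpd 15-pt titration, 5 h 37 °C; CellTiter-Glo 30 min RT; luminescence read; normalised to TOAB and DMSO controls.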

Test [10] in a line: qHTS assay to identify small molecule agonists of the AP-1 signaling pathway (AID 1159526; calls by dose curve).
The target of test [11] is Retinoic acid receptor RXR-alpha (Homo sapiens) (UniProt P19793). The test can be described thus: qHTS assay to identify small molecule agonists of the RXR signaling pathway (AID 1159527; calls by dose curve; further: nearly all actives have a fitted effect of over 35% in size; further: potency means the concentration at half of the fitted maximal effect). The gist of the method: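 Using 9-cis retinoic acid as the reference agonist, chemicals were tested in HEK 293T cells […] for 16 hr; substrate loading lasted 2 hr at room temperature.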

Test [12] is described as follows: qHTS assay to identify small molecule agonists of the RXR signaling pathway - cell viability counter screen (AID 1159529). The gist of the method:
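Compounds dissolved in DMSO were pinned onto HEK 293T cells carrying a beta-lactamase reporter under RXR-alpha control and incubated 16 hr. Cytotoxicity was then quantified by CellTiter-Glo luminescence.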

Test [13] in a line: qHTS assay to identify small molecule antagonists of the retinoid acid receptor (RAR) signaling pathway - cell viability counter screen (AID 1159551). Further: nearly all actives have a fitted effect of over 35% in size. The gist of the method: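 C3RL4 cells were seeded overnight at 37 C, then treated with compounds plus 1 uM (final) retinol for 6 h at 37 C. Viability was read as ATP by CellTiter-Glo luminescence after 30 min at room temperature.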

Test [14] can be described thus: qHTS assay to identify small molecule antagonists of the retinoic acid receptor (RAR) signaling pathway (AID 1159552; further: nearly all actives have a fitted effect of over 50% in size). The gist of the method: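 Test chemicals and DMSO controls were pin-transferred onto C3RL4 cells a day after seeding; retinol (1 uM final) followed at once. Luminescent reporter output was quantified after 6 hr of co-incubation and 30 min with detection reagent.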

Test [15] can be described thus: qHTS assay to identify small molecule agonists of the retinoic acid receptor (RAR) signaling pathway (AID 1159553). Further: potency means the concentration at half of the fitted maximal effect. A digest of the protocol:
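C3RL4 cells carrying a RARE luciferase reporter were plated overnight at 37 C, then exposed to compounds in DMSO for 6 hr at 37 C and 5% CO2. Luminescence was read 30 min after luciferase reagent addition at room temperature.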

Retinoic acid receptor RXR-alpha (Homo sapiens), sequence (P19793 whole entry, looked up): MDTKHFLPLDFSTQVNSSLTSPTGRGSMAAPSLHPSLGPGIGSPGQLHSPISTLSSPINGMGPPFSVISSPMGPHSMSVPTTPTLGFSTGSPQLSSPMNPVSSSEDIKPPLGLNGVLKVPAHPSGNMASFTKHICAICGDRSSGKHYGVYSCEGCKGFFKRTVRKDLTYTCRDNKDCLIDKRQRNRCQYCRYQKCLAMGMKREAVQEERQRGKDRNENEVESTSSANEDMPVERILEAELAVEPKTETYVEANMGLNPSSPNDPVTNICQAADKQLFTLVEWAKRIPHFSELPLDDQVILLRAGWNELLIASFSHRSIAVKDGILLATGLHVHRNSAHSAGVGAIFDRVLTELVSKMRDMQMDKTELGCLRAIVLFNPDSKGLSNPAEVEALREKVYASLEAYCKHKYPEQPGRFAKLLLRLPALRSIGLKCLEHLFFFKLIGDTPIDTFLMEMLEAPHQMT

Turning to `CCCCNC(=O)NS(=O)(=O)c1ccc(N)cc1`, the Potency result in test [1], in test [6], in [8], in test [10], in [11] and in test [12] was “inactive” throughout. The Potency result in test [14] and in test [15] was “inactive” throughout. For the same compound, the result in [2], in test [3], in [4], in [5], in test [7] and in test [9] was inactive. Besides, in test [13], the result was inactive.
Turning to `c1ccc2[nH]c(-c3cscn3)nc2c1`, the Potency result in test [1], in test [6], in test [8], in [10], in test [12] and in test [14] was “inactive” throughout. Besides, the call in test [2], in [3], in [4], in test [5], in test [7] and in test [9] was inactive. In addition, the outcome in test [13] was inactive. Also, the Potency in test [11] is 1.1 µM (active) and inactive; in test [15], 8.69 µM (active) and 2.43 µM (active) and 5.31 µM (active).
Take `CC(C)CC(C)CC(O)CC(C)C` (stereo not given): the Potency entry in [1], in test [6], in test [8], in test [10], in test [11] and in test [12] was “inactive” in each case. Moreover, the Potency entry in test [14] and in test [15] was “inactive” throughout. In addition, the compound was called inactive in test [2], in test [3], in [4], in test [5], in test [7] and in [9]. In addition, the call in test [13] was inactive.
On to `NC(N)=NC(N)=NCCc1ccccc1`, for which the Potency result in [1], in test [6], in test [10], in test [11], in test [12] and in test [14] was “inactive” throughout. Moreover, in test [15], the Potency entry is “inactive”. Moreover, the compound was called inactive in test [2], in test [3], in test [4], in test [5], in [7] and in [9]. In test [13], the compound was called inactive. Moreover, in [8], the Potency is 30.6 µM (active).
Turning to `C#C[C@]1(O)CC[C@H]2[C@@H]3CCc4cc(O)ccc4[C@H]3CC[C@@]21C`, the Potency result in test [1], in test [6], in test [10], in test [11], in test [12] and in [14] was “inactive” in each case. Further, the Potency result in test [15] was “inactive”. In addition, the compound was classed as inactive in test [2], in test [3], in test [4], in test [5], in test [7] and in test [9]. For the same compound, the call in [13] was inactive. The Potency in test [8] is 30.4 µM (active) and inactive.
Regarding `O=C1CCCCCN1`, the Potency result in test [1], in test [6], in test [8], in test [10], in test [11] and in test [12] was “inactive” throughout. Further, the Potency result in test [14] and in [15] was “inactive” each time. The compound was classed as inactive in test [2], in [3], in [4], in [5], in test [7] and in test [9]. For the same compound, in [13], the result was inactive.
`Cc1cccc(C)c1O`: the Potency result in test [1], in test [6], in [8], in test [10], in test [11] and in test [12] was “inactive” each time. The Potency result in [14] and in [15] was “inactive” in each case. Moreover, the compound was classed as inactive in test [2], in [3], in test [4], in test [5], in [7] and in [9]. In addition, the result in test [13] was inactive.
Take `C1CNCCN1`: the Potency entry in test [1], in [6], in [8], in test [10], in test [12] and in test [14] was “inactive” each time. The Potency entry in test [15] is “inactive”. For the same compound, the compound was classed as inactive in [2], in [3], in test [4], in test [5], in [7] and in [9]. Further, the compound was classed as inactive in test [13]. In addition, the Potency in test [11] was 11.3 µM (active) and inactive.
